PubChem BioAssay (NCI)
Several values for one entry are separate records, joined by “and”; a condition that tells them apart may be missing. Equal values may be shown once. Compounds without any hit were thinned out: in the full panel of roughly 83,000, 20% have a hit.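 Testing used 96-well plates and a 48-hour single-concentration exposure. Example: -40 means 40% of the starting cells died.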 The source holds several records for some structures; these can differ, active in one and inactive in another. Activity calls are given as the source filed them. Rule for the calls: active = growth percent below 10; inactive = the rest.

Legend:
Assay in all cases: NCI-60 one-dose screen, 48 h (100 = growth as untreated, 0 = no growth, -100 = all killed)
Conditions in all cases: 10 µM unless noted
SR leukemia = system: SR leukemia
RPMI-8226 leukemia = system: RPMI-8226 leukemia
OVCAR-5 ovarian = system: OVCAR-5 ovarian
OVCAR-4 ovarian = system: OVCAR-4 ovarian
SK-OV-3 ovarian = system: SK-OV-3 ovarian
IGROV1 ovarian = system: IGROV1 ovarian
OVCAR-3 ovarian = system: OVCAR-3 ovarian
HS 578T breast = system: HS 578T breast
NCI/ADR-RES ovarian = system: NCI/ADR-RES ovarian
OVCAR-8 ovarian = system: OVCAR-8 ovarian

Structure (SMILES) | growth (SR leukemia) | growth (RPMI-8226 leukemia) | growth (OVCAR-5 ovarian) | growth (OVCAR-4 ovarian) | growth (SK-OV-3 ovarian) | growth (IGROV1 ovarian) | growth (OVCAR-3 ovarian) | growth (HS 578T breast) | growth (NCI/ADR-RES ovarian) | growth (OVCAR-8 ovarian)
O=C(/C(Cl)=N/O)c1ccc(-c2ccccc2)cc1 | -24% (active) | 85.2% (inactive) | 109% (inactive) | 112% (inactive) | 99.5% (inactive) | 71.8% (inactive) | 72.3% (inactive) | 110% (inactive) | 99.9% (inactive) | 
Nc1ccc(Oc2ccccc2)c(Cl)c1 | 92.1% (inactive) | 101% (inactive) | 83.9% (inactive) |  | 91.6% (inactive) | 112% (inactive) | 113% (inactive) | 91.7% (inactive) | 114% (inactive) | 
COc1cc(/C=C/C(=O)CC(=O)/C=C/c2ccc(O)c(OC)c2)ccc1O | -5.89% (active) | -30.3% (active) | 61.1% (inactive) | 65.8% (inactive) | 75.3% (inactive) |  | 37.3% (inactive) | 55.6% (inactive) | 37.2% (inactive) | 
O=C(OC12CC3CC(CC(C3)C1)C2)c1ccc(NCc2cc(O)ccc2O)cc1 | -19.4% (active) | -36% (active) | -63.4% (active) | -85.5% (active) | 45.7% (inactive) | -81.4% (active) | -90.3% (active) |  | -79.1% (active) | 
NC(CS/C(Cl)=C/Cl)C(=O)O (configuration not stated) | 96% (inactive) |  | 99.8% (inactive) | 101% (inactive) | 94% (inactive) | 96.4% (inactive) | 102% (inactive) | 104% (inactive) | 86.2% (inactive) | 64.6% (inactive)
CC(C)=CCCC(C)C1=C(O)C(=O)C(C)=CC1=O (configuration not stated) | -12.4% (active) | -34.2% (active) | 97.4% (inactive) |  | 97.8% (inactive) |  | -12.5% (active) | 94.4% (inactive) | 95% (inactive) | 
CN=C(N)N/N=C(\c1ccccc1)c1ccc(Br)cc1 | -15.2% (active) | 27.5% (inactive) | 32.4% (inactive) | 42.1% (inactive) | -1.99% (active) |  | 2.68% (active) | 18.4% (inactive) | 9% (active) | 
CC1(C)N=c2cc3c(cc2N1c1ccc(Cl)cc1)=Nc1ccccc1N3c1ccc(Cl)cc1 | -41.9% (active) | -27.5% (active) | 25.5% (inactive) | 39.1% (inactive) | 59.4% (inactive) |  | 35.9% (inactive) |  | 20.4% (inactive) | 
O=C1c2ccccc2Cc2cccc(Cl)c21 | 64.1% (inactive) |  | 93.9% (inactive) | 108% (inactive) | 98% (inactive) | 88.7% (inactive) | 108% (inactive) | 112% (inactive) | 96% (inactive) | 108% (inactive)
NC(=Nc1nc(-c2ccccn2)cc2ccccc12)c1ccccn1 | 6.67% (active) | -11.3% (active) | -15.7% (active) | 27.1% (inactive) | 19.7% (inactive) | -9.19% (active) | 29.3% (inactive) |  | -31.2% (active) | 
OC(c1cc(-c2ccc(C(F)(F)F)cc2)nc(C(F)(F)F)c1)C1CCCCN1 (configuration not stated) | -37.6% (active) and -57.5% (active) and -38.9% (active) |  | 30.4% (inactive) and -33.3% (active) and 61% (inactive) | -6.94% (active) and -29.6% (active) and 39.1% (inactive) | 24.4% (inactive) and 39.9% (inactive) and 86.2% (inactive) | -25.6% (active) and -92.4% (active) and 30.5% (inactive) | -70.3% (active) and -68.3% (active) and 8.69% (active) | -3.8% (active) and -53.8% (active) and 48.9% (inactive) | -31.5% (active) and -50% (active) and 25% (inactive) | -57.7% (active) and -54.5% (active) and -34.4% (active)
CCC(C)C(N)C(=O)NC(CC(N)=O)C(=O)NC(CC(C)C)C(=O)NC(CCCCN)C(=O)NC(C)C(=O)NC(CC(C)C)C(=O)NC(C)C(=O)NC(C)C(=O)NC(CC(C)C)C(=O)NC(C)C(=O)NC(CCCCN)C(=O)NC(CCCCN)C(=O)NC(C(=O)NC(CC(C)C)C(N)=O)C(C)CC (configuration not stated) | 85.8% (inactive) | 74.7% (inactive) | 166% (inactive) | 95.2% (inactive) | 110% (inactive) | 102% (inactive) | 117% (inactive) |  | 102% (inactive) | 
CN1CCC(CN2c3ccccc3Sc3ccccc32)C1 (configuration not stated) | 79.2% (inactive) | 78.7% (inactive) | 84.1% (inactive) | 94.4% (inactive) | 109% (inactive) |  | 88.8% (inactive) | 86.1% (inactive) | 85.8% (inactive) | 
CC1=CC(=NC(=O)CBr)C=C/C1=N\S(=O)(=O)c1ccccc1 | 58.3% (inactive) |  | 122% (inactive) | 50.6% (inactive) | 91.7% (inactive) | -3.37% (active) | 8.58% (active) | 89.1% (inactive) | 89.4% (inactive) | 66.6% (inactive)
Oc1c(Cl)cc(Cl)cc1C=NCC1CCC(CN=Cc2cc(Cl)cc(Cl)c2O)CC1 (configuration not stated) | 52.3% (inactive) |  | 114% (inactive) | 75.2% (inactive) | 88.5% (inactive) | 69.6% (inactive) | 83.5% (inactive) | 92.7% (inactive) | 85.2% (inactive) | 90% (inactive)
Cc1cccc2c(N)c3ccccc3nc12 | 2.95% (active) |  | 7.56% (active) | 1.48% (active) | -3.15% (active) | -13.2% (active) | -17.3% (active) | 16.5% (inactive) | -47.5% (active) | -9.82% (active)
CC(CSc1n[nH]c(=S)s1)c1ccccc1 (configuration not stated) | 84.5% (inactive) |  | 127% (inactive) | 94.1% (inactive) | 102% (inactive) | 110% (inactive) | 117% (inactive) | 108% (inactive) | 114% (inactive) | 109% (inactive)
COc1cc(NCc2ccc3nc(N)nc(N)c3c2C)cc(OC)c1OC (tested in a mixture with another compound) | 31.7% (inactive) | 41.7% (inactive) | 36.9% (inactive) |  | 58% (inactive) |  | 55.3% (inactive) | 44.1% (inactive) | 32.2% (inactive) | 
C[C@@]1(CO)[C@H](O)CC[C@@]2(C)[C@H]1CC[C@H]1C[C@@H]3C[C@@]12CC[C@@]3(O)COC(=O)CN | 18.9% (inactive) | 43% (inactive) | 24.7% (inactive) | 87.9% (inactive) | 74.8% (inactive) | 33.5% (inactive) | 70.9% (inactive) |  | 11.1% (inactive) | 
O=C1c2ccccc2C(=O)c2c(O)c(Cl)cc(O)c21 | 62% (inactive) |  | 92.6% (inactive) | 84.3% (inactive) | 99.5% (inactive) | 81.1% (inactive) | -17.9% (active) | 106% (inactive) | 93.7% (inactive) | 58.2% (inactive)
CCN(CC)CCNc1ccc([N+](=O)[O-])c2sc3ccccc3c(=O)c12 | 11.1% (inactive) |  | 45% (inactive) | 12% (inactive) | 32.6% (inactive) | -10.9% (active) | 36.7% (inactive) | 20.4% (inactive) | 32.8% (inactive) | 19.1% (inactive)
Oc1ccc2ccccc2c1N=Nc1nccs1 | -10% (active) |  | 45.3% (inactive) | 16.2% (inactive) | 51.6% (inactive) | 184% (inactive) | 1.47% (active) | 213% (inactive) | -22.6% (active) | 14.9% (inactive)
NC(=S)N/N=C/c1ncccc1O | 12.1% (inactive) | 11.3% (inactive) | -8.61% (active) | 35.2% (inactive) | 47.3% (inactive) | -11.2% (active) | 27.7% (inactive) |  | -27.4% (active) | 
Clc1ccc(Cc2nc3ccccc3s2)cc1 | 84.4% (inactive) | 101% (inactive) |  | 91% (inactive) | 128% (inactive) |  | 98.1% (inactive) | 100% (inactive) | 94.9% (inactive) | 
NNc1cccc([N+](=O)[O-])c1 | 35% (inactive) | 90.9% (inactive) | 94.8% (inactive) | 107% (inactive) |  | 83% (inactive) | 100% (inactive) | 106% (inactive) | 76.3% (inactive) | 
Cc1ccc(NC2=CC(=O)C(=O)c3ccccc32)cc1 | 25.9% (inactive) |  | -25.4% (active) | -0.0623% (active) | 79.9% (inactive) | 17.6% (inactive) | 13.7% (inactive) | 16.3% (inactive) | 19.3% (inactive) | 25% (inactive)
O=C1C=CC(=O)N1c1ccc(O)cc1 | 91.7% (inactive) | 91.9% (inactive) | 105% (inactive) | 103% (inactive) | 106% (inactive) |  | 119% (inactive) | 118% (inactive) | 106% (inactive) | 
COC1CC(C)C(OC)c2cc(O)cc(c2O)NC(=O)/C(C)=C/C=C\C(C)C(OC(N)=O)/C(C)=C\C(C)C1OC (configuration not stated) | -5.85% (active) | 1.65% (active) | 27.2% (inactive) | -39.9% (active) | 16.1% (inactive) | -0.486% (active) | 20.2% (inactive) |  | -67.2% (active) | 
